This passage reports growth results from PubChem BioAssay (NCI).

Where “and” joins values, the source holds several entries; their conditions need not be identical. Equal entries are not always repeated. About 83,000 compounds went through this panel and 20% of them were active in at least one assay; those are over-represented in the sample as a whole.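 Treatment: one concentration, 48 hours, 96-well format. Scoring: percent growth, with anything below 10 considered active.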 Calls of active or inactive are those of the source.

The test deals with HL-60(TB) leukemia. The experiment in a line: NCI-60 one-dose screen, 48 h (100 = growth as untreated, 0 = no growth, -100 = all killed). The conditions noted are these: 10 µM unless noted.
In the case of `Cc1cc(Cl)nc(N(CCNc2ccnc3cc(Cl)ccc23)Cc2ccco2)n1`, the growth was -47.7% (active).

Turning to `O=C(N/N=C/c1ccc2c(c1)OCO2)c1ccncc1`, the growth is 115% (inactive) and 225% (inactive).

With `O=C(O)c1ccc(-c2nn(-c3ccc(C(=O)O)cc3)cc2/C=N/Nc2c(F)c(F)cc(F)c2F)cc1`, the growth was 96.5% (inactive).

Take `OCc1n(Cc2ccc3ccccc3c2)cc[n+]1Cc1ccc2ccccc2c1`: the growth was 6.82% (active).

For `O=C1C(Cl)=C(Nc2ccccn2)C(=O)c2ccccc21`, the growth is 72.9% (inactive).

In the case of `Cc1ccc(-c2nnc(COc3ccc(-c4nnc(N)s4)cc3)o2)cc1`, the growth is 96.4% (inactive).

Regarding `COc1cccc(Cn2c(-c3nonc3NC(C)=O)nc3ccccc32)c1`, the growth is -2.59% (active).

With `CSc1nnc(-c2cc3c([nH]c4ccccc43)c(-c3cccc(O)c3)n2)n1-c1ccccc1`, the growth is 7.59% (active).

In the case of `CC(=O)n1nc(C(=O)OC(C)C)c2cc(C)c(C)cc21`, the growth is 83.7% (inactive).

`Nc1c(C(=O)Nc2ccccc2)sc2nc3c(cc12)C(O)CCC3` (centres undefined): the growth is -8.34% (active).

With `O=Cc1ccc([N+](=O)[O-])s1`, the growth was 81.9% (inactive).

As for `Cc1cc(NS(=O)(=O)c2ccc(N=Nc3cc(N=Nc4ccc(S(=O)(=O)Nc5cc(C)nc(C)n5)cc4)c4c(NC(=O)C(Cl)Cl)cccc4c3OC(=O)C(Cl)Cl)cc2)nc(C)n1` (tested in a mixture with another compound), the growth was 116% (inactive) and 98.5% (inactive).

Take `CC[C@]12C=CCN3CC[C@@]4(c5cc(NC(=O)CCC(=O)OCc6cn(Cc7ccc(F)cc7)nn6)c(OC)cc5N(C)[C@H]4[C@@](O)(C(=O)OC)[C@@H]1OC(C)=O)[C@@H]32`: the growth is 96.8% (inactive).

Take `CC12CCC(C(=O)CC1=O)C2(C)C` (centres undefined): the growth was 71.5% (inactive) and 93.6% (inactive).

For `CCCCn1c(-c2ccc(F)cc2)nc2cc(OC)c(OC)cc2c1=O`, the growth was 67.1% (inactive).

Consider `O=C(Nc1nc2ccccc2s1)c1ccc(F)cc1`, for which the growth is 111% (inactive).

On to `O=CC(O)C(O)C(O)CO` (centres undefined), for which the growth was 130% (inactive) and 91.5% (inactive).

For `Nc1nc2ccccc2c2c1S(=O)(=O)c1ccc(Cl)cc1C2=O`, the growth is -24.2% (active).

For `COc1ccc(-c2nn(-c3ccccc3)cc2/C=C2\SC(=O)NC2=O)cc1`, the growth was 88.2% (inactive).

Consider `CCCCC1(CC)COC(CCC)OC1` (centres undefined), for which the growth is 115% (inactive).

As for `COc1ccc(-c2cnc(N)nc2-c2ccc(OC)cc2O)cc1`, the growth was 79% (inactive).

As for `CC(C)N1C(=O)/C(=C2\SC(=S)N(C(C)C)C2=O)SC1=S`, the growth is 100% (inactive).

Consider `CC(C)Cc1ccc(C(C)C(=O)NCc2c[nH]c3ccc(Cl)cc23)cc1` (centres undefined), for which the growth was 87.6% (inactive).

Turning to `O=C(CNc1c(Cl)cccc1Cl)Nc1ccc(-c2nc3ccccc3s2)cc1`, the growth is 70.7% (inactive).

For `C=C(C)[C@@H]1CC[C@]2(C(=O)OC)CC[C@]3(C)[C@H](CC[C@@H]4[C@@]5(C)C/C(=C/c6ccc(OC)cc6)C(=O)C(C)(C)[C@@H]5CC[C@]43C)[C@@H]12`, the growth was 87.6% (inactive).

On to `C#CCOc1ccc2ncnc(Nc3cccc(NC(=O)C=C)c3)c2c1`, for which the growth was 63.1% (inactive).

Turning to `COC(=O)c1ccc2c(c1)nc(-c1cc3ccccc3[nH]c1=O)n2-c1cc(C(C)(C)C)[nH]n1`, the growth was -16.9% (active).

With `CCCCCc1cc[n+](CC(=O)c2ccccc2)cc1`, the growth was 91% (inactive) and 99.9% (inactive).

For `CCN1C(=O)N(CC)C2C1NN=c1s/c(=C\c3cccnc3)c(=O)n12` (centres undefined), the growth is -27.5% (active).

Take `C=C(C)[C@@H]1CC[C@]2(C(=O)O)CC[C@]3(C)[C@H](CC[C@@H]4[C@@]5(C)C/C(=C/c6ccc(OC)cc6)C(=O)C(C)(C)[C@@H]5CC[C@]43C)[C@@H]12`: the growth is 2.12% (active).

Regarding `C[C@H]1[C@H]2[C@H]3CC[C@@H]4[C@@]5(C)C/C(=C/c6cccnc6)C(=O)C(C)(C)[C@@H]5CC[C@@]4(C)[C@]3(C)CC[C@]23CO[C@]1(C)[C@@H](C(=O)/C=C\c1cccnc1)C3`, the growth is 14.5% (inactive).

As for `O=C1/C(=C\c2cn(C(=O)c3ccc(Cl)cc3)c3ccccc23)c2ccccc2N1c1c(Cl)cccc1Cl`, the growth was 103% (inactive).

`CC(=O)Oc1ccc(C23c4ccccc4C2(OC(C)=O)c2cc(OC(C)=O)ccc23)cc1` (centres undefined): the growth is 11.7% (inactive).

With `Clc1ccc(/C=C/c2ccc3ccccc3n2)cc1`, the growth was -14.2% (active) and 77.3% (inactive) and 60.8% (inactive).
